Assay results taken from PubChem BioAssay (Tox21).
Inconclusive results are not listed. The source made the active and inactive calls. Calls follow the shape of the dose curve; as a rule, active = well fitted activation curve with a large enough effect in the signal ratio in the repeat runs (not every such curve was filed as active); inconclusive = weak or mixed curves, or effect the other way; inactive = flat fitted curve, though single readings scatter; the % refers to the signal ratio.

Assay: qHTS assay to identify small molecule agonists of the endoplasmic reticulum stress response signaling pathway (AID 1159516)
Settings: ESRE-bla HeLa, ER stress beta-lactamase reporter, 5 h; series mostly up to 61 µM
Procedure, shortened: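 For this screen, HeLa cells stably carrying beta-lactamase under the ER stress response element received test compounds, positive controls or DMSO for 5 hr at 37 C; B/G FRET substrate was then added and dual-wavelength emission recorded.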
For `CCC(=O)c1ccccc1`, the outcome was “inactive”. In the case of `CNC(=O)N(C)c1nc2ccccc2s1`, the outcome was “inactive”. With `COc1ccc(C(=O)N2CCCC2=O)cc1` the outcome was “inactive”. In the case of `COC(=O)C(C)Oc1ccc(Oc2ccc(Cl)cc2Cl)cc1` (stereo not given), the outcome was “inactive”. With `Clc1ccccc1N1CCNCC1` the outcome was “inactive”. For `Fc1cc(Br)ccc1CBr`, the outcome was “inactive”. In the case of `CN/C(=N\[N+](=O)[O-])NCC1CCOC1` (stereo not given), the outcome was “inactive”. For `CC(C1CC1)C(O)(Cn1cncn1)c1ccc(Cl)cc1` (stereo not given), the outcome was “inactive”. In the case of `C[N+](=O)[O-]`, the outcome was “inactive”. For `Nc1c(Br)cc([N+](=O)[O-])cc1[N+](=O)[O-]`, the outcome was “inactive”. For `CSc1ccc(C(=O)C(C)(C)N2CCOCC2)cc1`, the outcome was “inactive”. With `O=C(Oc1ccc(Br)cc1)N1CCN2CCC1CC2` the outcome was “inactive”. For `COc1cc(OC)nc(NC(=O)NS(=O)(=O)c2ncccc2OCC(F)(F)F)n1`, the outcome was “inactive”. With `CCS(=O)(=O)CCSP(=O)(OC)OC` the outcome was “inactive”. With `O=C1CN2CCOC2(c2ccccc2Cl)c2cc(Cl)ccc2N1` (stereo not given) the outcome was “inactive”. For `O=[N+]([O-])c1ccc(CBr)cc1`, the outcome was “inactive”. In the case of `CC1=NNC(=O)N(/N=C/c2cccnc2)C1`, the outcome was “inactive”. In the case of `Cc1cccc(C#N)c1`, the outcome was “inactive”. For `C(CCOCC1CO1)COCC1CO1` (stereo not given), the outcome was “inactive”. In the case of `CC1=C(C(=O)O)N2C(=O)[C@@H](N)[C@H]2SC1`, the outcome was “inactive”. In the case of `CC1(C(=O)Nc2ccc(O)c(Cl)c2Cl)CCCCC1`, the outcome was “inactive”. With `CC1=C(C(=O)Nc2ccccc2)S(=O)(=O)CCO1` the outcome was “inactive”. For `CC(C)CC#N`, the outcome was “inactive”. With `Cc1ccccc1CO[C@@H]1C[C@@]2(C(C)C)CC[C@]1(C)O2` the outcome was “inactive”. For `CCOP(=O)(OCC)OP(=O)(OCC)OCC`, the outcome was “inactive”.
